Inconclusive results are not listed. Calls of active or inactive are those of the source. The call rests on the fitted dose curve; in most records, active means well fitted inhibition curve with a large enough effect in the repeat runs; inconclusive means weak or mixed curves, or effect the other way; inactive means no such curve, though single readings can be large or run the other way.

Chain of Androgen receptor (Homo sapiens) (P10275 whole entry, looked up): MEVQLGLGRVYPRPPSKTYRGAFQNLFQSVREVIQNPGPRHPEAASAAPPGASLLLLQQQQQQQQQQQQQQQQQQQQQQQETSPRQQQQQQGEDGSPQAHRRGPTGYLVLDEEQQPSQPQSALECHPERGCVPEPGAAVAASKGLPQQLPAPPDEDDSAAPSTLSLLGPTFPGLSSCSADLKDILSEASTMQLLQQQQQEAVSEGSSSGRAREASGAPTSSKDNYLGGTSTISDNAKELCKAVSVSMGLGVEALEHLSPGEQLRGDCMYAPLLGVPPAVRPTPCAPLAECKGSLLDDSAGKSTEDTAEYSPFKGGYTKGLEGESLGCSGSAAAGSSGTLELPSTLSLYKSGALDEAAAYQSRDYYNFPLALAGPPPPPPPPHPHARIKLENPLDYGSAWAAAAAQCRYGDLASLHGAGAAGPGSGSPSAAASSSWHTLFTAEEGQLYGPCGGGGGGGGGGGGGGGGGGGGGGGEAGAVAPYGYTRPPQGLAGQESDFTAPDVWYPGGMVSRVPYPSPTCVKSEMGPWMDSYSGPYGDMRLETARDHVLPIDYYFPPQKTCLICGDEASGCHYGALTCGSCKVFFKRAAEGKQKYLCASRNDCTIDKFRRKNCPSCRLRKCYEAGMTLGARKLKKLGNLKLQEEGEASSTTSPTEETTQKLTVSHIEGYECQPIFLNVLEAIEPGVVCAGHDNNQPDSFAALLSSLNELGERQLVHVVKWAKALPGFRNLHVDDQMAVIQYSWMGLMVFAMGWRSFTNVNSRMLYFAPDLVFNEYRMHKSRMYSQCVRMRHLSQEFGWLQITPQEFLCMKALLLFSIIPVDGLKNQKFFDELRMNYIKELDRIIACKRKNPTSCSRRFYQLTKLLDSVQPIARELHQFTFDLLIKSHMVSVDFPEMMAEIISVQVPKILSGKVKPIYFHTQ

This test addresses Androgen receptor (Homo sapiens) (UniProt P10275). The test is described as follows: qHTS assay to identify small molecule antagonists of the androgen receptor (AR) signaling pathway using the MDA cell line (AID 743042; further: nearly all actives have a fitted effect of over 55% in size). The note with it: MDA-kb2 AR-luc, MMTV luciferase, R1881 antagonist, 16 h; series mostly up to 70.3 µM. An excerpt:
U.S. Tox21 Program National Center for Advancing Translational Sciences [NCATS] NIH Chemical Genomics Center [NCGC] U.S. Environmental Protection Agency [EPA] National Institutes of Environmental Health Sciences [NIEHS] National Toxicology Program [NTP] U.S. Food and Drug Administration [FDA] Tox21 Assay Overview: Androgen receptor (AR), a nuclear hormone receptor, plays a critical role in AR-dependent prostate cancer and other androgen related diseases. Endocrine disrupting chemicals (EDCs) and their interactions with steroid hormone receptors like AR may cause disruption of normal endocrine function as well as interfere with metabolic homeostasis, reproduction, developmental and behavioral functions. To identify the compounds that inhibit AR signaling, MDA-kb2 AR-luc cell line (from ATCC, deposited by Wilson et al.) was used to screen the Tox21 10K compound library. MDA-kb2 AR-luc cell line is human breast carcinoma cell line that was stably transfected with a luciferase reporter gene under control of the MMTV promoter containing response elements for both androgen receptor (AR) and glucocorticoid receptor (GR).
Tox21 Assay Protocol Summary: MDA-kb2 cells were dispensed at 3,000 cells/4 uL/well of culture medium into white wall/solid-bottom 1536-well plates using a Multidrop Combi (ThermoFisher Scientific, Waltham, MA) dispenser. After the assay plates were incubated at a 37C and 0% CO2 for 5 hr, 23 nL of compounds dissolved in DMSO, positive controls or DMSO only was transferred to the assay plate by a Pintool station (Kalypsys, San Diego, CA), followed by addition of 1 uL of agonist (R1881) in culture medium using a Bioraptr Flying Reagent Dispenser (FRD) workstation (Beckman Coulter, Indianapolis, IN, USA). The plates were incubated at a 37C and 0% CO2 for 16 h. After 15.5 h incubation, 1uL of CellTiter-Fluor reagent (Promega, Madison, WI) was added using a Bioraptr FRD to each plate for measuring cytotoxicity. The fluorescence intensity was quantified on a ViewLux plate reader (PerkinElmer, Shelton, CT) following 30 min incubation at 37C and 0% CO2. For measuring luciferase reporter gene activity, 4 uL of ONE-Glo reagent (Promega) was added to each plate using a Bioraptr FRD and luminescence was quantified on a ViewLux (PerkinElmer) plate reader after 30 min incubation at room temperature.
In general terms: In qHTS, concentration-response curves come from the screen itself.
With `COCCOC[C@H](CC1(C(=O)NC2CCC(C(=O)O)CC2)CCCC1)C(=O)Oc1ccc2c(c1)CCC2` (stereo not given in full), the outcome was inactive.

As for `CC1CCC(CO)CC1` (stereo not given), the compound was classed as inactive.

Consider `CC(C)NNC(=O)c1ccncc1`, for which the call was inactive.

As to `COC(=O)C1=C(C)NC(C)=C(C(=O)OC(C)C)C1c1cccc2nonc12` (stereo not given), the call was inactive.

With `CCCOC(=O)CC`, the result was inactive.

In the case of `CCCCS(=O)(=O)N[C@@H](Cc1ccc(OCCCCC2CCNCC2)cc1)C(=O)O`, the compound was called inactive.

For the compound `C[C@@H]1C[C@H]2[C@@H]3C[C@H](F)C4=CC(=O)C(Cl)=C[C@]4(C)[C@@]3(F)[C@@H](O)C[C@]2(C)[C@@]1(O)C(=O)CO`, the compound was called inactive.

Consider `O=C(O)Cc1csc(-c2ccc(Cl)cc2)n1`, for which the compound was classed as inactive.

Regarding `CC(=O)N[C@H]1[C@H]([C@H](O)[C@H](O)CO)OC(C(=O)O)=C[C@@H]1N=C(N)N`, the outcome was inactive.

As to `CCCCOCCOC(=O)COc1cc(Cl)c(Cl)cc1Cl`, the outcome was inactive.

`NS(=O)(=O)Cc1noc2ccccc12`: the outcome was inactive.

With `COC(=O)Nc1ccc(Cl)c(Cl)c1`, the call was inactive.

Regarding `CC(C)C1CCC(O)CC1` (stereo not given), the compound was classed as inactive.

Regarding `Cc1ccc(C(=O)c2ccc(CC(=O)O)n2C)cc1`, the result was inactive.

Regarding `CCCCCCCCCC[N+](C)(C)[O-]`, the compound was classed as inactive.

Regarding `CCOC(=O)COc1cc(-n2ncc(C(F)(F)F)c(C)c2=O)c(F)cc1Cl`, the compound was classed as inactive.

With `O=S(=O)(O)c1cccc(S(=O)(=O)O)c1`, the call was inactive.

As for `Cc1ccc(C(=O)c2ccccc2)cc1`, the outcome was inactive.

On to `CCN(Cc1ccccc1)c1ccccc1`, for which the compound was called inactive.

Regarding `CNC(=O)Nc1ccc(Cl)c(Cl)c1`, the compound was classed as inactive.

For `Nc1c2c(nc3c1CCC3)CCCC2`, the compound was called inactive.

Take `Cc1nc2ccc(CN(C)c3ccc(C(=O)N[C@@H](CCC(=O)O)C(=O)O)s3)cc2c(=O)[nH]1`: the outcome was inactive.

Take `Cc1ccc(-c2ncc(Cl)cc2-c2ccc(S(C)(=O)=O)cc2)cn1`: the call was inactive.

As to `CC1(C)OC[C@@H](COC(=O)CCc2ccc(OC[C@@H](O)CNCCNC(=O)N3CCOCC3)cc2)O1`, the result was inactive.

Consider `CCCCCCCC1CCCC1=O` (stereo not given), for which the compound was called inactive.

As to `O=S(=O)(O)c1cc(O)c(O)c(S(=O)(=O)O)c1`, the call was inactive.

For `CC(C)(C)c1ccc(-c2ccc(C(C)(C)C)cc2)cc1`, the compound was called inactive.

On to `C=C[Si](OC(C)=O)(OC(C)=O)OC(C)=O`, for which the compound was called inactive.

For the compound `O=C(O)CCSCCC(=O)O`, the compound was called inactive.

For the compound `CO[C@@]1(NC(=O)CSC[C@@H](N)C(=O)O)C(=O)N2C(C(=O)O)=C(CSc3nnnn3C)CS[C@@H]21`, the compound was called inactive.

As for `CC1=NN(c2cccc(S(=O)(=O)O)c2)C(=O)C1`, the outcome was inactive.

As to `CCCCCC(C)N` (stereo not given), the call was inactive.

On to `CC[N+](CC)(CC)CCOc1cccc(OCC[N+](CC)(CC)CC)c1OCC[N+](CC)(CC)CC`, for which the call was inactive.

Consider `CC(=O)N1C[C@H](O)C[C@H]1C(=O)O`, for which the compound was called inactive.

With `CC(=O)O[C@@]12CO[C@@H]1C[C@H](O)[C@@]1(C)C(=O)[C@H](O)C3=C(C)[C@@H](OC(=O)[C@H](O)[C@@H](NC(=O)OC(C)(C)C)c4ccccc4)C[C@@](O)([C@@H](OC(=O)c4ccccc4)[C@H]21)C3(C)C`, the result was inactive.

Source of the values: PubChem BioAssay (Tox21).
